{
  "source": "PubChem BioAssay (NCATS)",
  "note": "Records with an inconclusive call do not appear. Calls of active or inactive are those of the source. The call rests on the fitted dose curve; in most records, active means well fitted inhibition curve with a large enough effect; inconclusive means small, poorly fitted or top-dose-only effect; inactive means flat fitted curve, though single readings scatter.",
  "data": [
    {"test_system": "NIH3T3", "assay": "qHTS assay to identify novel small-molecules to repurpose for Merkel cell carcinoma treatment (AID 1296009); further: nearly all actives have a fitted effect of over 60% in size", "conditions": "MCC and control cell lines, CellTiter-Glo viability, 72 h; series mostly up to 44.8 µM", "from_the_text": "MCC is a rare and aggressive neuroendocrine skin cancer with limited treatment options. Approximately 80% of MCCs have the Merkel cell polyomavirus (MCPyV) DNA integrated into the host genome (virus-positive: VP-MCC) and viral oncogenes drive oncogenesis. The remaining MCCs are virus-negative (VN-MCC) and are caused by UV mutagenesis. To identify novel treatments for VP-MCC and/or VN-MCC we screened three VP-MCC cell lines (WAGA, MKL-1, MKL-2), three VN-MCC cell lines (MCC-13, MCC-26, UISO), and four immortalized, non-transformed control cell lines (HaCaT, HEK293T, CRL7250, NIH-3T3) against ~2,400 compounds in the NCGC Pharmaceutical Collection (NPC) and ~1,900 compounds in the Mechanism Interrogation PlatE (MiPE). Using cell viability as a readout (CellTiter-Glo assay) we found both overlapping and distinct drugs that can be repurposed for the treatment of VP-MCC and VN-MCC.\nA high-throughput screen was conducted in 1536-well white flat bottom plates (Corning) on a Kalypsys robotic system. Cell lines WAGA, MKL-1, MKL-2, MCC-13, MCC-26, UISO, HaCaT, HEK293T, CRL7250, and NIH-3T3 were screened against 2 small molecule annotated drug libraries NPC and MIPE in dose response (8 and 11 pt. respectively) measuring cell viability after 72 hours of incubation. […] A 1,536 pintool (Kalypsys) was used to transfer 23 nL of compound in DMSO to the 1,536-well assay plates. After 72 hr incubation at 37 degree celsius, 2.5 uL of CellTiter-Glo (Promega) was dispensed into each well using a BiorapTR. Plates were incubated at room temperature for 10 min, transferred to a ViewLux (PerkinElmer) and the luminescence was recorded using an exposure time of 2 seconds. Relative luminescence units (RLUs) were normalized to in-plate controls (no cells as a positive (cytotoxicity) control, DMSO as negative control) and the normalized data was processed using NCATS in-house software.", "values": [
      {"smiles": "CCOc1ccc(S(=O)(=O)N2CCCCCC2)c2ccccc12", "outcome": "inactive"},
      {"smiles": "Nc1nc2c(nc(Br)n2[C@@H]2O[C@@H]3COP(=O)(O)O[C@H]3[C@H]2O)c(=O)[nH]1", "outcome": "inactive"},
      {"smiles": "O=C([C@@H](Cc1cccc(C(F)(F)F)c1)NS(=O)(=O)c1cc(F)c2c(c1)CCNC2)N1CCCC1", "outcome": "inactive"},
      {"smiles": "CCCCCCCOc1cc2c(cc1/C(C)=C/c1ccc(C(=O)O)cc1)C(C)(C)CCS2(=O)=O", "outcome": "inactive"},
      {"smiles": "O=c1[nH]c2ccccc2n1CCN1CCN(c2cccc(C(F)(F)F)c2)CC1", "outcome": "inactive"},
      {"smiles": "CN1CCc2cc3c(cc2C(=O)Cc2cc4c(cc2C1)OCO4)OCO3", "outcome": "inactive"},
      {"smiles": "CC(C)(F)CC(NC(c1ccc(-c2ccc(S(C)(=O)=O)cc2)cc1)C(F)(F)F)C(=O)NC1(C#N)CC1", "note": "(stereo not given)", "outcome": "inactive"},
      {"smiles": "CC1(C)C2CCC(CO[C@@H]3O[C@H](CO[C@@H]4OC[C@](O)(CO)[C@H]4O)[C@@H](O)[C@H](O)[C@H]3O)C1C2", "note": "(stereo not given in full)", "outcome": "inactive [at 17.4 µM]"},
      {"smiles": "N[C@@H]1c2cccnc2[C@H](OC(=O)N2CCC(n3c(=O)[nH]c4ncccc43)CC2)CC[C@H]1c1cccc(F)c1F", "outcome": "inactive"},
      {"smiles": "C/C=C/C=C/C(=O)O[C@@H]1C=C2COC(=O)[C@]2(O)[C@@]2(C)CCCC(C)(C)[C@H]12", "outcome": "inactive"},
      {"smiles": "CC(C)(O)/C=C/C(=O)[C@](C)(O)[C@H]1[C@H](O)C[C@@]2(C)[C@@H]3CC=C4[C@@H](C[C@H](O[C@@H]5O[C@H](CO)[C@@H](O)[C@H](O)[C@H]5O)C(=O)C4(C)C)[C@]3(C)C(=O)C[C@]12C", "outcome": "inactive [at 17.4 µM]"},
      {"smiles": "COc1cc(O)cc(OC2OC(CO)C(O)C(O)C2O)c1", "note": "(stereo not given)", "outcome": "inactive"},
      {"smiles": "C=C1CO[C@@]2(O[C@H]3CC4C5CC=C6C[C@@H](O)C[C@@H](O[C@@H]7OC[C@H](O)[C@H](O[C@@H]8OC[C@@H](O)[C@H](O)[C@H]8O)[C@H]7O[C@@H]7O[C@@H](C)[C@H](OC(C)=O)[C@@H](OC(C)=O)[C@H]7OC(C)=O)[C@]6(C)C5CC[C@]4(C)[C@@H]3[C@@H]2C)[C@@H](O)[C@H]1OC1OC(C)C(O)C(O)C1O", "note": "(stereo not given in full)", "outcome": "inactive [at 9.27 µM]"},
      {"smiles": "Cc1cc(C(=O)Cn2cc(C#N)ccc2=O)c(C)n1Cc1ccccc1", "outcome": "inactive"},
      {"smiles": "CC(=O)OC(C)(C)/C=C/C(=O)C(C)(O)C1C(O)CC2(C)C3CC=C(C(C)(C)C(=O)O)C(CC(=O)O)C3(C)C(=O)CC12C", "note": "(stereo not given)", "outcome": "inactive [at 17.4 µM]"},
      {"smiles": "CC(=O)O[C@@H]1CC[C@@]2(C)C(CC[C@]3(C)C2[C@H](O)C=C2[C@H]4[C@@H](C)[C@H](C)CC[C@]4(C)CC[C@]23C)[C@@]1(C)C(=O)O", "note": "(stereo not given in full)", "outcome": "inactive [at 17.4 µM]"},
      {"smiles": "CC(=O)C1=CCC2C3CC=C4CC(O)CC(O)C4(C)C3C(O)CC12C", "note": "(stereo not given)", "outcome": "inactive"},
      {"smiles": "NC(=O)c1cccc2[nH]c(-c3ccc(C4CCCN4)cc3F)nc12", "note": "(stereo not given)", "outcome": "inactive"},
      {"smiles": "O=C(NCC1CCN(Cc2cccc(Cl)c2)CC1)[C@@H]1CCCN(c2ncnc3c2nc2n3CCCC2)C1", "outcome": "inactive"},
      {"smiles": "Cn1nc(C(C)(C)C)cc1C(=O)N[C@@H](Cc1cccc(Cl)c1)C(=O)NCC#N", "outcome": "inactive"},
      {"smiles": "CC(=O)NCc1cccc(OC[C@@H](O)CNCCc2ccc(NS(=O)(=O)c3ccccc3)cc2)c1", "outcome": "inactive"},
      {"smiles": "CNCCCC1(c2ccccc2)OC(C)(C)c2ccccc21", "note": "(stereo not given)", "outcome": "inactive"},
      {"smiles": "C=C1CCC2C(C)(C)CCCC2(C)C1CC/C(C)=C\\CO", "note": "(stereo not given)", "outcome": "inactive"},
      {"smiles": "CC[C@H](C)/C=C(C)/C=C/C1=CC2=C(Cl)C(=O)[C@](C)(O)[C@H](OC(C)=O)[C@H]2CO1", "outcome": "inactive"},
      {"smiles": "C=C[C@H](/C=C\\c1ccc(O)cc1)c1ccc(O)cc1", "outcome": "inactive"},
      {"smiles": "N#Cc1cc(C2=Nc3ccc(Br)cc3NC(=O)C2)ccn1", "outcome": "inactive"},
      {"smiles": "O=C(Nc1ccn(Cc2ccc(O)cc2C(F)(F)F)n1)c1c(F)cccc1F", "outcome": "inactive"},
      {"smiles": "COc1ccc2c(c1O[C@H]1CCNC1)CCC2", "outcome": "inactive"},
      {"smiles": "C=C(C(=O)OC)[C@@H]1CC=C2C=CC(=O)[C@H](C)[C@@]2(C)C1", "outcome": "inactive"},
      {"smiles": "CCC(CC)C(=O)OC12C(OC(=O)C(C)C)C(C)C3(O)C(C=C(CO)CC4(O)C(=O)C(C)=CC43)C1C2(C)C", "note": "(stereo not given)", "outcome": "inactive [at 17.4 µM]"},
      {"smiles": "COC1CC(O[C@H]2CC[C@]3(C)C4CC[C@@]5(C)C(=O)[C@]4(CC[C@@H]3C2)CC[C@@H]5C2=CC(=O)OC2)OC(C)C1OC1OC(COC2OC(CO)C(O)C(O)C2O)C(O)C(O)C1O", "note": "(stereo not given in full)", "outcome": "inactive [at 9.27 µM]"},
      {"smiles": "C=C1[C@H]2CC[C@H](C(=O)O)[C@@]23CC[C@H](C3)C1(C)C", "outcome": "inactive"},
      {"smiles": "CCOC(=O)N1CCC(N2CCC[C@@H](NC(=O)c3ccccc3C)C2)CC1", "outcome": "inactive"},
      {"smiles": "Cc1cc(C)c(S(=O)(=O)n2cc(C)cc2C)c(C)c1", "outcome": "inactive"},
      {"smiles": "COc1cc(N(C)CCN(C)C)c(N)cc1Nc1nccc(-c2cn(C)c3ccccc23)n1", "outcome": "inactive"},
      {"smiles": "CN(C)CCOc1cc(NS(=O)(=O)c2c(Cl)cc(C(F)(F)F)cc2Cl)ccc1Cl", "outcome": "inactive"},
      {"smiles": "C/C=C(\\C)C(=O)OC1C=C(C)CC(OC(=O)c2ccc(O)cc2)C2C1(C)CCC2(O)C(C)C", "note": "(stereo not given)", "outcome": "inactive [at 17.4 µM]"},
      {"smiles": "O=C(NCC1(N2CCN(c3ccccc3)CC2)CCOCC1)c1cccnc1Sc1ccccc1", "outcome": "inactive"},
      {"smiles": "CCOc1ccc(CCNC(=O)c2cc3sc(Cl)cc3n2C)cc1OCC", "outcome": "inactive"},
      {"smiles": "O=c1[nH]cnc2c([C@@H]3N[C@H](CO)[C@@H](O)[C@H]3O)c[nH]c12", "outcome": "inactive"}
    ]}
  ]
}
